{"source": "PubChem BioAssay (NCI)", "note": "The panel holds about 83,000 compounds, 20% with a hit somewhere; the sample as a whole holds those more often.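 Values shown are percent growth following 48 h exposure of cells in 96-well plates to a single concentration of compound; below 10 was considered active.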 A number with no mark means an inactive call. Activity calls are given as the source filed them."}
{"system": "HS 578T breast", "test": "NCI-60 one-dose screen, 48 h (100 = growth as untreated, 0 = no growth, -100 = all killed)", "details": "10 µM unless noted"}
{"smiles": "O=C1NC(=O)c2c1c1c3ccccc3ccc1c1[nH]c3ccccc3c21", "growth": "12.7%"}
{"smiles": "Cc1ccc(-c2csc(N/N=C/c3nc4ccccc4n3C3CC3)n2)cc1", "growth": "88.5%"}
{"smiles": "CC(C)=CCc1c(O)c(CC=C(C)C)c2c(c1O)C(=O)C1=C[C@@H]3C[C@H]4C(C)(C)O[C@@](C/C=C(\\C)C(=O)O)(C3=O)[C@@]14O2", "growth": "27.7%"}
{"smiles": "CN1CCN(c2nc(-c3csc(-c4ccncc4)n3)cc3ccccc23)CC1", "growth": "66.1%"}
{"smiles": "CC(C)SC1=NC(=C(C(=N1)NC2=ClC=CC=C2)C#N)C3=CC=CC=C3", "growth": "65.4%"}
{"smiles": "Clc1ccc(-c2csc(N/N=C/c3nc4ccccc4n3C3CC3)n2)cc1", "growth": "106%"}
{"smiles": "COc1ccc(-c2ccc3c4c(cccc24)C(=O)N(N2C(=O)c4cccc5cccc(c45)C2=O)C3=O)cc1", "growth": "101%"}
{"smiles": "Cc1cc(C(=O)Nc2ccc(SC#N)cc2)c(C)o1", "growth": "112%"}
{"smiles": "Oc1ccc(CSc2nnc(-c3cnccn3)o2)c2cccnc12", "growth": "19%"}
{"smiles": "Cc1cn(-c2cc(NC(=O)c3cncc(C#Cc4cnc5ccc(OCCCS(C)(=O)=O)nn45)c3)cc(C(F)(F)F)c2)cn1", "growth": "-3.18% (active)"}
{"smiles": "N/C(=N\\OC(=O)CSc1nc2ccccc2s1)c1ccc2ccccc2c1", "growth": "105%"}
{"smiles": "Nc1nc(-c2cccc([N+](=O)[O-])c2)c(N=Nc2cccc(Cl)c2)s1", "growth": "55%"}
{"smiles": "CC[C@@](C)(NC(=O)C(C)(C)NC(=O)[C@@H](NC(=O)[C@@H]1CCCN1C(=O)C(C)(C)NC(=O)[C@H](CC(C)C)NC(=O)CNC(=O)C(C)(C)NC(=O)[C@@H](NC(=O)C(C)(C)NC(=O)[C@H](CCC(N)=O)NC(=O)[C@H](C)NC(=O)C(C)(C)NC(=O)[C@H](C)NC(=O)C(C)(C)NC(=O)[C@@H]1CCCN1C(=O)C(C)(C)NC(C)=O)C(C)C)C(C)C)C(=O)N[C@@H](CCC(N)=O)C(=O)N[C@@H](CCC(N)=O)C(=O)N[C@H](CO)Cc1ccccc1", "growth": "52.1% [4.25 µM]"}
{"smiles": "Nc1ccc(-c2nnc(SCc3ccc(O)c4ncccc34)o2)cc1", "growth": "-12.6% (active)"}
{"smiles": "O=C1Nc2ccc(Cl)cc2/C1=C/c1ccc(OCc2ccc(Br)cc2F)cc1", "growth": "102%"}
{"smiles": "CC(C)=CCc1c2c(c(O)c3c1O[C@]14C(=C[C@@H]5C[C@H]1C(C)(C)O[C@@]4(C/C=C(/C)C(=O)O)C5=O)C3=O)CC(O)C(C)(C)O2", "note": "(stereo partly drawn)", "growth": "15.7%"}
{"smiles": "C=C(C)C(=O)O[C@H]1C[C@@]2(C)OC(=CC2=O)/C(CO)=C\\[C@H]2OC(=O)C(=C)[C@H]12", "growth": "17.2%"}
{"smiles": "COc1ccc(-c2nnc(SCc3ccc(O)c4ncccc34)o2)cc1", "growth": "-0.148% (active)"}
{"smiles": "Nc1ccc(-c2nnc(SCc3ccc(O)c4ncccc34)n2-c2ccccc2)cc1", "growth": "5.08% (active)"}
{"smiles": "CC(C)N=C(N/C(N)=N/c1nc2ccccc2s1)NC(C)C", "growth": "75.9%"}
{"smiles": "CN1CCN(Cc2ccc(NC(=O)c3cncc(C#Cc4cnc5ccc(NC6CCOCC6)nn45)c3)cc2C(F)(F)F)CC1", "growth": "-26% (active)"}
{"smiles": "COc1cc(/C=C/C(=O)c2ccc(NC(=O)CSc3nnc(-c4ccc5nc(-c6ccccc6)[nH]c5c4)o3)cc2)cc(OC)c1OC", "growth": "85.5%"}
{"smiles": "COc1ccc(Cn2cc3c(c2-c2ccccc2)CCCc2cnoc2-3)cc1", "growth": "64.9%"}
